Among all 52,000 compounds or so, about 1,700 (3.3%) were called active. The sample holds actives, similar compounds and a random draw of the others, so the mix is not that of the screen. Rule as the data show it: active = survival mostly below about 52% (no sharp cut-off); inactive = mostly above about 56%.
These compounds were tested on Wild type (assay: growth inhibition of S. aureus wild type versus tarO mutant, primary screen, teichoic acid synthesis inhibitors, RN4220, OD600 (AID 463173)). Details: S. aureus RN4220 wild type/DeltatarO growth, OD600, 18 h, active compounds read low, screened at 18.75 µg/mL (by protocol).

Row | Structure (SMILES) | survival
1 | Cc1ccc(Sc2ccc(N3CCCC(C(=O)Nc4ccc(F)cc4)C3)nn2)cc1 (stereo not given) | 60% (inactive)
2 | CCCCNc1nc(Oc2ccc(=O)n(C)n2)nc(N(C)C)n1 | 83% (inactive)
3 | COc1ccc(OC)c(Nc2ncnc3c2cnn3-c2cccc(Cl)c2)c1 | 64% (inactive)
4 | COc1ccc(-n2ccnc(NCc3ccc(Cl)cc3)c2=O)cc1 | 0% (active)
5 | COc1ccc(OC)c(Nc2nc3ccccc3nc2-n2nc(C)cc2C)c1 | 10% (active)
6 | Cc1ccc(C(=O)Nc2ccc(-c3nc4ccccc4s3)cc2C)cc1C | 73% (inactive)
7 | Cc1ccc(S(=O)(=O)NCC(c2ccco2)N2CCOCC2)cc1 (stereo not given) | 78% (inactive)
8 | COc1ccc(-c2nc3cc(C(C)C)ccc3o2)cc1NC(=O)c1ccc(C)c(Cl)c1 | 5% (active)
9 | Cc1cccc(N2CCN(S(=O)(=O)c3cn(C)c(C)n3)CC2)c1C | -3% (active)
10 | COc1cc(-c2nc(-c3ccccc3)c(-c3ccc(Br)cc3)[nH]2)cc(OC)c1O | 5% (active)
11 | Cc1ccc(C(C)C)c(OCC(O)CN2CCN(c3ccccc3F)CC2)c1 (stereo not given) | -3% (active)
12 | Cc1nn(C(=O)c2ccccc2)c(C)c1S(=O)(=O)N1CCCCCC1 | 80% (inactive)
13 | COc1ccc(CC(=O)NCCc2csc3nc(-c4ccccc4F)nn23)cc1 | 55% (inactive)
14 | COc1ccc(OC)c(S(=O)(=O)NCCc2csc3nc(-c4ccccc4)nn23)c1 | -3% (active)
15 | NCC(O)CN1CCN(Cc2ccccc2)CC1 (stereo not given) | 105% (inactive)
16 | COC(=O)c1ccccc1NC(=O)c1ccc(COc2cc(C)cc(C)c2)o1 | 59% (inactive)
17 | O=C(/C=C/c1ccc(Cl)cc1)Nc1nc(-c2cccs2)ns1 | 75% (inactive)
18 | COc1ccc(OC)c(NC(=O)CSC2=Nc3ccccc3C3=NC(CCC(=O)NCc4ccco4)C(=O)N23)c1 (stereo not given) | 70% (inactive)
19 | CCOc1ccc(C(=O)CSc2nc3cc(C(=O)NC4CCCC4)ccc3c(=O)n2CC2CCCO2)cc1 (stereo not given) | 0% (active)
20 | CCc1ccc(CNC(=O)CN2C(=O)CSc3c2c(C)nn3-c2ccccc2)cc1 | 125% (inactive)
21 | COc1cccc(CC(=O)Nc2ccc(-c3nc4ccccc4s3)cc2Cl)c1 | 73% (inactive)
22 | O=C(CSc1nc(-c2ccccc2F)nc2cc(=O)[nH]n12)Nc1cccc(C(F)(F)F)c1 | 69% (inactive)
23 | Cc1nc2ccc(S(=O)(=O)N(CC(=O)Nc3ccc(F)cc3F)Cc3ccccc3)cc2s1 | 88% (inactive)
24 | Cc1ccc(NC(=O)c2ccc(CN3CC(=O)N4CCCCC4C3=O)cc2)cc1 (stereo not given) | -6% (active)

Row | Structure (SMILES) | survival
25 | O=S(=O)(c1ccccc1)c1nc(-c2ccccc2Cl)oc1N1CCCCCC1 | 14% (active)
26 | CCOc1ccccc1NC(=O)NCCn1c(=O)oc2ccc(C)cc21 | 79% (inactive)
27 | O=C(O)c1ccc(NCc2nc3ccccc3n2CCOc2ccccc2Cl)cc1 | 88% (inactive)
28 | Cc1cccc(OCC(=O)OCc2cc(=O)n3nc(C4CCCCC4)sc3n2)c1 | 100% (inactive)
29 | Cc1nc2ccccn2c(=O)c1NC(=O)c1ccc(F)c(F)c1 | 80% (inactive)
30 | COc1cccc(-c2ccc3c(N)c(C(=O)c4ccc(Cl)cc4)sc3n2)c1 | 39% (inactive)
31 | COc1ccccc1CNC(=O)c1ccc(Cn2c(SCc3ccccc3)nc3cccnc32)cc1 | 10% (active)
32 | CCN1CCN(c2c(S(=O)(=O)c3ccccc3)cnc3ccc(Cl)cc23)CC1 | 119% (inactive)
33 | Cc1ccc(CNC(=O)C(=O)NCC(c2ccco2)S(=O)(=O)c2cccs2)cc1 (stereo not given) | 75% (inactive)
34 | Cc1ccc(C(C)C)c(OCCn2cc(C(=O)c3ccco3)c3ccccc32)c1 | 30% (inactive)
35 | COc1ccc(Cn2c(SC)nc3ccccc32)cc1 | 108% (inactive)
36 | Cc1sc2c(c1C)c(=O)n(CCc1ccccc1)c(=O)n2Cc1ccc(F)cc1 | 50% (inactive)
37 | CC1CCN(C(=O)c2cccc(Cl)c2)CC1 | 112% (inactive)
38 | COc1ccc(CCC(=O)NCCc2csc(-c3ccc(C(F)(F)F)cc3)n2)cc1 | 80% (inactive)
39 | Cc1ccc(-c2nc3cc(C(C)C)ccc3o2)cc1NC(=O)c1cccs1 | 72% (inactive)
40 | COc1cccc(CNC(=O)c2ccc3c(c2)c(C)c(C)n3Cc2ccccc2)c1 | 72% (inactive)
41 | CCCCC(=O)Nc1ccc(NC(=O)C2CC2)nc1 | 101% (inactive)
42 | CCOc1ccc(NC(=O)C(CC)n2c(=O)c(-c3ccccc3NC(C)=O)nc3ccccc32)cc1 (stereo not given) | 64% (inactive)
43 | O=C(c1cccs1)c1cn(CCOc2ccccc2F)c2ccccc12 | 75% (inactive)
44 | CCCCN(CC)CCNC(=O)CCn1cnc2onc(-c3ccc(F)cc3)c2c1=O | 72% (inactive)
45 | Cc1cc(C)c2nc(N(Cc3cccnc3)C(=O)CCS(=O)(=O)c3ccccc3)sc2c1 | 59% (inactive)
46 | COc1ccccc1C(=O)Nc1ccc(-c2nc3ccccc3s2)c(C)c1 | 82% (inactive)
47 | N#Cc1ccc(N2CCCCC2)cc1 | 119% (inactive)
48 | Cc1nn(-c2ccccc2)c(OC(=O)C(C)(C)C)c1Sc1ccccc1 | 51% (inactive)

Row | Structure (SMILES) | survival
49 | Cc1ccc(S(=O)(=O)CCC(=O)N2CCN(c3nc4c(C)c(Cl)ccc4s3)CC2)cc1 | 68% (inactive)
50 | Cc1ccc2nc(Cl)c3cc(C(=O)NC4CCC(C)CC4)sc3c2c1 (stereo not given) | 72% (inactive)
51 | Cc1ccc(NC(=O)c2ccc(Br)cc2)c(C(=O)c2ccccc2)c1 | -2% (active)
52 | Cc1nc2nc(NC(=O)c3ccc(F)cc3)[nH]n2c(=O)c1Cc1ccccc1 | 88% (inactive)
53 | Cc1ccccc1-c1nc(CS(=O)CC(=O)NCCc2ccc(Cl)cc2)c(C)o1 (stereo not given) | 128% (inactive)
54 | COc1cccc(C(=O)Nc2ccc(-n3nncc3-c3ccc(Br)cc3)cc2)c1OC | 143% (inactive)
55 | COC(=O)c1ccccc1NC(=O)CSc1nnc2cc(C)c3cc(C)cc(C)c3n12 | 72% (inactive)
56 | O=C(CN1C(=O)CCn2nc(-c3ccccc3)cc21)NCc1ccccc1 | 124% (inactive)
57 | O=c1c2c3c(sc2nnn1Cc1ccc(Br)cc1)CCCC3 | 28% (inactive)
58 | Cc1c(C(=O)Nc2ccc(-n3c(C)nc4ccccc4c3=O)cc2)cccc1[N+](=O)[O-] | 80% (inactive)
59 | Cc1cccc(C)c1OCc1cc(=O)n2c3c(sc2n1)CCCC3 | -1% (active)
60 | CCOC(=O)CCc1c(C)nc2c(-c3ccccc3)c(C)[nH]n2c1=O | 74% (inactive)
61 | O=C(CCc1ccccc1)NCc1nc2cccnc2n1Cc1ccc(F)cc1 | -6% (active)
62 | CCOc1ccc(CNC(=O)c2ccc3c(c2)nc2n3CCOC2)cc1OC | 1% (active)
63 | Cc1ccc(OCCn2c(CNc3ccccc3C)nc3ccccc32)cc1 | 57% (inactive)
64 | CCOC(=O)c1c(S(=O)(=O)N2CCC(C(=O)Nc3ccc(OCC)cc3)CC2)c(C)n(C)c1C | 125% (inactive)
65 | CCOc1cc(C2c3c(-c4ccccc4O)n[nH]c3C(=O)N2Cc2cccnc2)ccc1O (stereo not given) | 89% (inactive)
66 | CCCCOc1cccc(C2c3c(-c4cc(C)ccc4O)n[nH]c3C(=O)N2CCOC)c1 (stereo not given) | 25% (inactive)
67 | CC(=O)c1cccc(NC(=O)C2CCN(S(=O)(=O)c3ccc4[nH]c(=O)ccc4c3)CC2)c1 | 75% (inactive)
68 | COc1ccc(CCNC(=O)c2cc3c(s2)-c2c(C)cccc2OC3)c(OC)c1 | 103% (inactive)
69 | Cc1ccccc1C(=O)Nc1ccc2c(c1)CCCN2C(=O)c1cccs1 | 77% (inactive)
70 | O=C(CN1C(=O)S/C(=C\c2ccco2)C1=O)CN1C(=O)S/C(=C\c2ccco2)C1=O | 113% (inactive)

Source: PubChem BioAssay AID463173 (ICCB-Longwood Screening Facility, Harvard Medical School, 2010)
